Tests used:
Assay in all cases: PBM binding z-score (relative to random genomic background probes); higher = stronger binding; sequences stand for … in GC…GCGATTGACAGCGTAGAATGAAGG
[1] = tested on: FXR:RXRa (NR concentration 270 nM, RXRa partner concentration 90 nM)
Summary of the method: (§1)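 Binding buffer was PBS pH 7.4 with 2% milk, 0.02% Triton X-100, 1 mM DTT, 0.2 mg/mL BSA and 0.4 mg/ml salmon testes DNA. In it, ligand-free nuclear receptor dimers were incubated 1 h on custom Agilent 4×180K protein-binding microarrays carrying double-stranded probes. Antibodies against each partner (one per run) detected binding, and z-scores were calculated against random background probes after regression normalization of scanned fluorescence.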

[2] = tested on: LXRa:RXRa (NR concentration 270 nM, RXRa partner concentration 90 nM)
Summary of the method: as §1

[3] = tested on: LXRa homodimer (NR concentration 270 nM)
Summary of the method: as §1

[4] = tested on: LXRb:RXRa (NR concentration 270 nM, RXRa partner concentration 90 nM)
Summary of the method: as §1

[5] = tested on: LXRb homodimer (NR concentration 270 nM)
Summary of the method: as §1

[6] = tested on: PPARa:RXRa (NR concentration 270 nM, RXRa partner concentration 90 nM)
Summary of the method: as §1

[7] = tested on: PPARg:RXRa (NR concentration 180 nM, RXRa partner concentration 90 nM)
Summary of the method: as §1

[8] = tested on: PPARg:RXRa 270nM:90nM, anti-RXR (NR concentration 270 nM, RXRa partner concentration 90 nM)
Summary of the method: as §1

[9] = tested on: PPARg:RXRa 30nM:10nM, anti-RXR (NR concentration 30 nM, RXRa partner concentration 10 nM)
Summary of the method: as §1

[10] = tested on: PPARg:RXRa 90nM:30nM, anti-RXR (NR concentration 90 nM, RXRa partner concentration 30 nM)
Summary of the method: as §1

[11] = tested on: PPARg:RXRa DBDmut IVT, anti-RXR (DBD mutation: RXRa K156A/R161A, NR concentration 270 nM, RXRa partner concentration 90 nM)
Summary of the method: as §1

[12] = tested on: PPARg:RXRa IVT, anti-PPARg (NR concentration 270 nM, RXRa partner concentration 90 nM)
Summary of the method: as §1

[13] = tested on: PPARg DBDmut:RXRa IVT, anti-PPARg (DBD mutation: PPARg1 K132A/R137A, NR concentration 270 nM, RXRa partner concentration 90 nM)
Summary of the method: as §1

[14] = tested on: PPARg DBDmut IVT, anti-PPARg (DBD mutation: PPARg1 K132A/R137A, NR concentration 270 nM)
Summary of the method: as §1

[15] = tested on: PPARg homodimer (NR concentration 180 nM)
Summary of the method: as §1

[16] = tested on: PXR:RXRa (NR concentration 270 nM, RXRa partner concentration 90 nM)
Summary of the method: as §1

[17] = tested on: PXR homodimer (NR concentration 270 nM)
Summary of the method: as §1

[18] = tested on: RARa:RXR (NR concentration 270 nM, RXRa partner concentration 90 nM)
Summary of the method: as §1

[19] = tested on: RARa homodimer (NR concentration 270 nM)
Summary of the method: as §1

[20] = tested on: RARb:RXRa (NR concentration 270 nM, RXRa partner concentration 90 nM)
Summary of the method: as §1

| Sequence | PBM binding z-score [1] | PBM binding z-score [2] | PBM binding z-score [3] | PBM binding z-score [4] | PBM binding z-score [5] | PBM binding z-score [6] | PBM binding z-score [7] | PBM binding z-score [8] | PBM binding z-score [9] | PBM binding z-score [10] | PBM binding z-score [11] | PBM binding z-score [12] | PBM binding z-score [13] | PBM binding z-score [14] | PBM binding z-score [15] | PBM binding z-score [16] | PBM binding z-score [17] | PBM binding z-score [18] | PBM binding z-score [19] | PBM binding z-score [20] |
| --- | --- | --- | --- | --- | --- | --- | --- | --- | --- | --- | --- | --- | --- | --- | --- | --- | --- | --- | --- | --- |
| CGAACTAGGTCAGAACAAGACAGTGAAGGATGAT | 0.848 | 0.591 | -0.0962 | 0.588 | -0.311 | 3.32 | 5.7 | 4.3 | 2.01 | 3.41 | 7.36 | 7.43 | 2.55 | 1.93 | 1.19 | 0.244 | 0.276 | 0.614 | 0.172 | 2.85 |
| CCAGACAGGTGAGAAGGTAATTCAGCCTCGATTA | -0.0604 | -0.00281 | 0.0932 | 0.0559 | -0.31 | 0.475 | 0.379 | 0.635 | -0.0755 | 0.116 | 1.14 | 0.682 | -0.0729 | -0.734 | 0.321 | -0.0378 | 0.107 | 0.349 | 0.94 | 0.555 |
| GCGTACGGGTCAAAGGTTATAGCATGAATAGAAT | 7.58 | 5.75 | 0.516 | 5.7 | -0.18 | 6.8 | 10.5 | 8.74 | 8.99 | 9.27 | 2.3 | 4.85 | 0.234 | 2 | 4.07 | 6.11 | 0.08 | 8.62 | 0.0431 | 4.64 |
| ACTATTAGTTGACTTAGGGCAACCCATACGACGC | 0.287 | 0.126 | 0.344 | 0.24 | 0.53 | 0.137 | 1.03 | 0.234 | 0.457 | 0.203 | 0.51 | 0.696 | 0.977 | 1.6 | 0.67 | 0.18 | 0.375 | 0.59 | 1.02 | 0.823 |
| TAGCCTAGGTCATGCGGGCCACTATAGTGTCGGC | 4.19 | 3.36 | 0.309 | 1.86 | -0.164 | 3.55 | 2.41 | 2.65 | 0.295 | 1.5 | 1.87 | 3.38 | -0.194 | 0.594 | 1.72 | 1.69 | -0.634 | 2.72 | 0.388 | 3.69 |
| CCGAGTAGGTTATGGGGCATGCAGGCAACGGTGA | 0.144 | 0.219 | -0.12 | 0.502 | -0.337 | 1.93 | 3.81 | 4.62 | 2.08 | 4.14 | 2.71 | 3.37 | -0.039 | -0.361 | 0.867 | -0.014 | -0.179 | 0.374 | 0.0539 | 1.03 |
| CGAACTAGGTTATTGACAGGACAGTGAATAGTAA | 0.276 | 0.886 | 0.37 | 0.406 | -0.0993 | 2.09 | 2.41 | 2.12 | 0.574 | 1.47 | 5.85 | 5.11 | 0.805 | 0.514 | 0.855 | 0.198 | 0.237 | 0.554 | 0.372 | 0.837 |
| CCTACTGGGCCAAGGTCATTGATCAGTCAAAGCA | 2.95 | 3.12 | 1.06 | 2.74 | -0.497 | 4.1 | 4.15 | 4.44 | 1.5 | 3.81 | 3.5 | 4.5 | -0.374 | -1.03 | 1.27 | 3.3 | 0.534 | 3.29 | -0.4 | 3.27 |
| CATCCAAGGTCAGCAGGTCAGTGAAAGCGACGTG | 6.25 | 4.68 | 1.66 | 3.31 | 0.653 | 4.79 | 4.86 | 4.71 | 1.81 | 3.37 | 3.12 | 4.02 | 0.104 | 0.555 | 4.34 | 3.82 | 1.14 | 5.21 | 2.38 | 5.17 |
| CCTGCTAGGTCTTGGTCAGCTAATCTACAGTATG | -0.4 | -0.437 | -0.451 | -0.509 | -0.639 | -0.469 | -0.371 | -0.599 | -0.683 | -0.872 | 0.846 | -0.117 | -0.408 | -1.03 | -0.24 | -0.552 | -0.561 | -0.0179 | -1.02 | 0.537 |
| ATCGAAAGGTCGAGGTGTGTATAGAGAAAGGGAA | 3.92 | 3.39 | 0.47 | 2.82 | 0.483 | 4.43 | 2.6 | 3.16 | 1.2 | 2.19 | 0.539 | 1.92 | 1.19 | 0.613 | 1.6 | 2.17 | 0.958 | 3.25 | 1.16 | 4.03 |
| ATAGCAAGGTGATCGTGAGGTCGTTGATACTAAC | 1.34 | 0.986 | 0.104 | 0.673 | -0.808 | 1.47 | 0.359 | 0.22 | 0.0107 | -0.0753 | 0.118 | 0.727 | 0.619 | 0.253 | 0.565 | 2.62 | 0.543 | 1.98 | -0.0537 | 1.16 |
| ATCGAAAGGACGAAGGTGAGTATACCCACCCGAA | -0.0229 | 0.0207 | -0.291 | -0.347 | -0.118 | -0.0423 | 1.05 | 0.837 | 0.489 | 0.641 | -0.74 | 0.283 | -0.404 | -0.244 | 0.0409 | 0.00854 | -0.3 | -0.0536 | 0.0942 | 1.17 |
| CCTCGGAGGACAACAGGAGGTCAGAGATGCCAGA | 1.06 | 1.85 | 2.02 | 1.36 | -0.479 | 2.08 | 0.895 | 0.272 | -0.499 | -0.289 | -0.0162 | 0.314 | -0.377 | -1.49 | 1.1 | 2.04 | 0.508 | 2.05 | 0.885 | 2.8 |

— the supplement of paper PMC6555819
